# Mtb betalactam = beta-lactam sensitization of Mtb H37Rv, H37Rv; M. tuberculosis H37Rv growth with meropenem, percent inhibition; inhibition, % at 25 µM; actives 0.27% (n = 330,000); AID 434955, 2010; call rule not given here;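 also: growth measured after seven days incubation then overnight dye step; 0% = bacteria only wells and 100% = bacteria with antibiotic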
# PriA SSB inh = inhibitors of Klebsiella pneumoniae PriA binding to SSB C-terminal tail, primary screen, biochemical, AlphaScreen; actives 0.6% (n = 430,000); inhibition, % at 33 µM; AlphaScreen SSBct-PriA binding, biotinylated peptide; PriA–SSB C-terminal tail interaction (Klebsiella pneumoniae); in the data active = inhibition mostly above about 37%, no sharp cut-off; inactive = mostly below about 20%;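 also: plate controls were negative control peptide for no effect and reference peptide for full effect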
# GDH-TPI counter-1 = GDH-TPI coupling enzyme inhibitors, primary screen, artefact control for M. tuberculosis FBA inhibitor project, biochemical, absorbance, full deck. actives 1.2% (n = 360,000). inhibition, % at 4.8 µM. AID 588335, 2011. GDH-TPI coupled enzyme counterscreen, NADH absorbance; in the data active = inhibition above about 30%;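 also: 0% = DMSO wells and 100% = wells lacking the enzyme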
# Rv3671c protease = Rv3671c serine protease inhibitors, primary screen, biochemical, fluorescence polarization, M. tuberculosis H37Rv; P9WHR9; inhibition, % at 5.96 µM; actives 0.048% (n = 320,000); AID 2606, 2010; in the data active = inhibition above about 38%;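 also: extracellular domain of Rv3671c used as enzyme; 0% = enzyme with DMSO and 100% = no enzyme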
# FBA Mtb inh = Mtb FBA enzyme inhibitors, primary screen, biochemical, fluorescence, strain H37Rv; Fructose-bisphosphate aldolase (Mycobacterium tuberculosis (strain ATCC 25618 / H37Rv)), …; purified M. tuberculosis FBA, fluorescence read-out; inhibition, % at 1 µM; actives 2.3% (n = 360,000);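 also: 0% = vehicle and 100% = reference inhibitor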
# Target sequence (P9WQA3 whole entry, looked up): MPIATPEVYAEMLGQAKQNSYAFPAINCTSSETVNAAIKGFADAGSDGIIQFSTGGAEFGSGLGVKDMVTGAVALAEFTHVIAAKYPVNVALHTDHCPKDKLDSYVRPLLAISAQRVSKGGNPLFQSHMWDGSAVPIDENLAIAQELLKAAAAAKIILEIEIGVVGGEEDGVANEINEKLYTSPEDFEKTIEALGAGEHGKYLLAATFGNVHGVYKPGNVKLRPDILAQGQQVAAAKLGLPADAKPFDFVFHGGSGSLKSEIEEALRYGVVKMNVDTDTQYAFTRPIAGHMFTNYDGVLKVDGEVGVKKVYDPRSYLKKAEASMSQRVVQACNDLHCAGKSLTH
# UGM FP inh = M. tuberculosis UGM enzyme inhibitors, primary screen, biochemical, fluorescence polarization, single point | UDP-galactopyranose mutase (Mycobacterium tuberculosis (strain ATCC 25618 / H37Rv)), … | purified UGM, fluorescence polarization probe displacement | inhibition, % at 10 µM | actives 0.06% (n = 320,000); in the data active = inhibition above about 10%, passing the limit was not always enough
# Mtb FBA inh conf = M. tuberculosis aldolase blockers, biochemical, fluorescence, strain H37Rv, confirmation | shares compounds with FBA Mtb inh | purified M. tuberculosis FBA, fluorescence read-out | inhibition, % at 1 µM | actives 78% (n = 5,600);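 also: 0% = vehicle wells and 100% = reference inhibitor wells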
# GDH-TPI counter-2 = GDH-TPI coupling enzyme inhibitors, artefact control for M. tuberculosis FBA inhibitor project, biochemical, fluorescence, high throughput | shares compounds with FBA Mtb inh | GDH-TPI coupled enzyme counterscreen | inhibition, % at 1 µM | actives 81% (n = 5,600) | AID 652141, 2013; in the data active = inhibition above about 10%
# Active calls of the source: *; . = no result given. An excerpt weighted towards active compounds, which were near 3.2% of everything screened. Rule as the data show it, unless noted: active = inhibition above about 27%; inactive = the rest.
SMILES,Mtb betalactam,PriA SSB inh,GDH-TPI counter-1,Rv3671c protease,FBA Mtb inh,UGM FP inh,Mtb FBA inh conf,GDH-TPI counter-2
CCOc1ccc(S(=O)(=O)ON=C2C=CC(=O)C=C2)cc1,.,-10,.,.,.,.,.,.
O=C(CCCc1ccccc1)Nc1ccc2c(c1)N(C(=O)c1ccco1)CC2,.,4,.,.,.,.,.,.
CC(Oc1ccc(Cl)cc1)c1ccc(C#N)c(=O)[nH]1 (stereo not drawn),0,5,22,5,34*,2,123*,97*
CC(=O)Nc1cccc(NC(=O)CCc2ccccc2)c1,-9,1,2,0,1,1,.,.
CCc1cc(=O)oc2cc(C)cc(OCC(=O)NCc3ccncc3)c12,-2,-9,7,3,49*,0,161*,137*
N#Cc1nccnc1O[C@H]1CCCN(C(=O)c2ccc3ncsc3c2)C1,.,-29,.,.,.,.,.,.
COc1ccc2cc(C(=O)C3CCCN(C(=O)c4cnn(C(C)C)c4)C3)ccc2c1 (stereo not drawn),6,8,14,1,105*,-1,50*,39*
COCCN1CCn2c(nc3cc(NC(C)=O)ccc32)C1,6,-18,3,4,30*,-1,7,4
CCCOc1ccc2cc(C(=O)NCc3ccccc3)c(=O)oc2c1,2,6,8,-4,44*,-2,50*,39*
COC(=O)N1CCc2c(sc(NC(=O)/C=C/c3ccccc3Cl)c2C(N)=O)C1,.,-14,.,.,.,.,.,.
Cc1ccc(C(O)CNC(=O)Nc2ccc(C(F)(F)F)cc2)o1 (stereo not drawn),.,-6,.,.,.,.,.,.
COc1ccc(-c2ccc(SCc3ccccn3)nn2)cc1,.,-19,.,.,.,.,.,.
O=C(Nc1ccc2nn(-c3ccccc3)nc2c1)c1ccc(Br)o1,4,1,23,-29,8,1,.,.
O=C(OCC(=O)N1CCc2ccccc21)c1ccccc1,-18,-4,-7,0,2,-2,.,.
N#CC(C(=O)CCN1C(=O)C2CC=CCC2C1=O)c1nc2ccccc2[nH]1 (stereo not drawn),0,-11,19,5,47*,0,26,20*
Cc1ccccc1-c1nc(C)c(CNC(=O)CCc2c(C)noc2C)s1,.,6,.,.,.,.,.,.

# Screening data from PubChem.
